This assay deals with MDA-MB-468 breast. Put plainly: NCI-60 one-dose screen, 48 h (100 = growth as untreated, 0 = no growth, -100 = all killed). The settings on record: 10 µM unless noted.

Molecules are shown by their SMILES. This is part of a sample that, as a whole, favours compounds with a hit. Of some 83,000 tested, about 20% had one in any assay.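 Interpretation: 100, growth as untreated; towards 0, rising growth inhibition; 0, no net growth; 0 to -100, cell death. Compounds scoring below 10 were considered active.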 Unmarked numbers belong to inactive results. Activity calls are given as the source filed them.

Take `COCCOc1cnc2ccn([C@H](C)c3nnc4c(F)cc(-c5cnn(C)c5)cn34)c(=O)c2c1`: the growth is 96.7%.
With `COc1ccc(S(=O)(=O)NCCCNc2nccc(-n3cnc4ccccc43)n2)cc1` the figure was 77.2%.
For the molecule `CCN(CC)CCN1C(=O)c2c(c3c4ccccc4[nH]c3c3ccc4ccccc4c23)C1=O`, the growth is 79.5%.
The result for `CCCCCN(CCCCC)CCC[C@@H](C)[C@H]1CC[C@H]2[C@@H]3[C@H](OCCCN)C[C@@H]4C[C@H](OCCCN)CC[C@]4(C)[C@H]3C[C@H](OCCCN)[C@]12C` reads 71.1%; that for `Cn1cc(-c2cc3ncnc(Nc4ccc(CC(=O)Nc5cc(C(C)(C)C)on5)cc4)c3s2)cn1`, 31.5%.
With `Nc1ncccc1O` the figure was 74%; with `C/C(Cc1ccc(Cl)cc1)=C(\c1ccc(OCCN2CCCCCC2)cc1)c1ccc(OC(=O)c2ccccc2)cc1`, 48.1%; with `COc1ccccc1-c1ccc2c(N)c(C(=O)c3ccc4c(c3)OCO4)sc2n1`, 55.1%.
On to `O=C(CCCCC(=O)Oc1c(Cl)cc(Cl)cc1[N+](=O)[O-])Oc1c(Cl)cc(Cl)cc1[N+](=O)[O-]`, for which the growth is 113%.
The result for `O=C(CCN1C(=O)/C(=C/c2ccc(O)cc2)SC1=S)Nc1ccccc1` reads 100%; that for `O=C1Nc2ccccc2/C1=N/N1C(=O)CN(CCCl)C1=O`, 107%.
On to `Cc1[nH]c(C(=O)Nc2ccc(C(N)=O)cc2NC(C)C)c(Cl)c1Cl`, for which the growth was 83.7%.
With `COc1cc(-c2n/c(=C\c3c(O)[nH]c4ccc(Cl)cc34)cc3c2=Nc2ccccc2-3)ccc1F` the figure was -7.14% (active); with `O=C(NCCN1CCOCC1)OCc1ccc2c(Cl)cc(Cl)c(O)c2n1`, 81.6%.
Regarding `C=C(C=O)[C@@H]1CC[C@]2(CO)CC[C@]3(C)[C@H](CC[C@@H]4[C@@]5(C)CCCNC(C)(C)[C@@H]5CC[C@]43C)[C@@H]12`, the growth is 48.6%.
The result for `Oc1cccnc1CN1CCCC1` reads 104%.
With `COc1ccc(/C=C/c2c(C(=O)/C=C/c3ccc(C(F)(F)F)cc3)c(C)nc3ccccc23)cc1` the figure was -54.5% (active); with `O=C(Nc1cccc(-n2cc(-c3ccncc3)c(-c3ccc(Cl)c(O)c3)n2)c1)Nc1cccc(C(F)(F)F)c1`, 10.5%; with `Cc1ccc(OC(=O)c2ccccc2)cc1`, 107%.
The result for `CCN(CC)C(Cl)=Nc1ccc(Cl)cc1` reads 103%; that for `Clc1cccc(/C=N/Nc2nc(N/N=C/c3cccc(Cl)c3)nc(N3CCOCC3)n2)c1`, 30.8%.
Regarding `CC1=C(C)C(=O)C(Nc2ccc(C)c(C)c2)=C(Br)C1=O`, the growth was 1.26% (active).
Consider `c1ccc(-c2c(-c3ccccc3)[n+](Cc3ccc4ccccc4c3)c(-c3ccc(-c4nc5ccccc5s4)cc3)n2Cc2ccc3ccccc3c2)cc1`, for which the growth was -77.8% (active).
With `Oc1c(CN2CCC(N3CCOCC3)CC2)cc(Cc2cc(CN3CCC(N4CCOCC4)CC3)c(O)c3ncccc23)c2cccnc12` the figure was 9.12% (active).
The result for `COC(=O)c1c2c(c(C)[n+]([O-])c1C)C(=O)C=CC2=O` reads -33% (active); that for `C[C@]12CCc3nc(Nc4ccc(O)cc4)sc3C1=CC[C@@H]1[C@@H]2CC[C@]2(C)/C(=N/NC(N)=S)CC[C@@H]12`, -58.2% (active).
The result for `COc1ccc2nc3ccccc3c(NCc3ccc(Cl)cc3)c2c1` reads -30.6% (active); that for `O=S(=O)(NCCCNc1cc(-c2cn(-c3ccccc3)nc2-c2cccc(O)c2)ccn1)c1ccc(C(F)(F)F)cc1`, 3.04% (active); that for `O=C(/C=C/c1ccc(Cl)cc1)c1ccc(O)c(CN2CCN(c3cc4c(cc3F)c(=O)c(C(=O)O)cn4C3CC3)CC2)c1`, 40.9%.
Regarding `Cc1cccc2ccccc12`, the growth was 103%.
Turning to `O=C(O)c1ccc(Br)nc1`, the growth was 88.6%.
The result for `C#Cc1cccc(Nc2ncnc3ccc(-c4cncc(NS(C)(=O)=O)c4)cc23)c1` reads -40.3% (active); that for `O=C1/C(=C\c2ccccc2)CN(C(=O)c2ccccc2F)C/C1=C\c1ccccc1`, -72.4% (active).
Consider `CCCCOc1nc2c(C)cccc2cc1C1CNC(=O)c2ccccc2N1` (stereo unspecified), for which the growth was 51.6%.
With `O=C(CC1(O)C(=O)Nc2c(Cl)ccc(Cl)c21)c1ccc(Cl)cc1Cl` (stereo unspecified) the figure was 103%.
Consider `C#Cc1cc(OC)c(C(=O)Nc2ccc(F)cc2C(=O)Nc2cccc(S(=O)(=O)C(F)(F)F)c2)cn1`, for which the growth was -31.3% (active).
With `COc1ccc(-n2c(-c3ccccc3)c(-c3ccccc3)c3c(SCC(=O)N/N=C/c4ccc(Cl)cc4)ncnc32)cc1` the figure was 77.6%; with `CC(C)(C)OC(=O)N1C/C(=C\c2ccoc2)C(=O)/C(=C/c2ccoc2)C1`, 97.3%.
In the case of `CSc1nc2c(c(=O)[nH]1)N=C1c3ccccc3C(=O)C1C(c1ccc(F)cc1)N2` (stereo unspecified), the growth is 21.7%.
With `Cc1cccc(C)c1NC(=S)/N=C\c1c(O)[nH]c(=O)[nH]c1=O` the figure was 114%.
As for `O=c1[nH]cnc2c1C(c1ccc(Br)cc1)c1sc3c(F)cccc3c1O2` (stereo unspecified), the growth is 105%.
`N#CC1=C(N)Oc2ccc3ccccc3c2C1c1ccccc1Cl` (stereo unspecified): the growth was 31.1%.
The result for `COc1ccc(-c2cc(C(=O)Nc3ccc(C)cc3)nc3[nH]c(=O)sc23)cc1` reads 66.6%; that for `CCn1cc(/C=C2\Oc3cc(OCC#N)ccc3C2=O)c2cc(OC)ccc21`, 20%; that for `Oc1ccc(CCC2CCNc3ccccc32)cc1` (stereo unspecified), 46.8%.
The result for `Cn1ccnc1C(=O)/C=C/c1ccc(CC(=O)Nc2ccc(F)cc2)cc1` reads -4.62% (active).
With `COc1ccc(S(=O)(=O)NCCCNc2cc(-c3c(-c4cccc(OC)c4)nc4sccn34)ccn2)cc1` the figure was 11.3%.
As to `O=C(OCc1ccc2c(Cl)cc(Cl)c(O)c2n1)n1cncn1`, the growth is 14%.
In the case of `O=S(=O)(Nc1ccc2c(c1)OCO2)c1ccc(-c2cnc(C3CC3)o2)cc1`, the growth was -3.85% (active).
Take `COc1cc2c(Nc3ccc(Br)cc3F)ncnc2cc1OCC1CCN(C)CC1`: the growth was -23.3% (active).
Consider `CCN1C(=O)N(CC)C2Nn3c(s/c(=C\c4ccccc4F)c3=O)=NC21` (stereo unspecified), for which the growth was 28.9%.
Take `Cc1ccc(-c2csc(NC(=O)CSc3nc(N)cc(N)n3)n2)cc1`: the growth is 11.6%.
For `COc1ccc(/C=C/C(=O)c2ccc(-n3cc(CN4CCN(c5cc6c(cc5F)c(=O)c(C(=O)O)cn6C5CC5)CC4)nn3)cc2)cc1OC`, the growth is -7.19% (active).
With `CC(=O)Nc1nc(C(=O)N2N=C(C)/C(=C/c3ccccc3)C2=O)cs1` the figure was 103%; with `O=c1cc(-c2ccccc2)nc2cc(-c3ccco3)[nH]n12`, -1.48% (active); with `COc1cccc2c1[C@H](OC)[C@]13O[C@@]1(C2=O)[C@H](O)[C@H](C)[C@@](O)(C(=O)[C@@H]1O[C@H]1C)[C@@H]3O`, -40.5% (active).
As to `C/C(=N\Nc1ccc2ccccc2n1)c1ccccn1`, the growth was -36.1% (active).
For the molecule `Cc1ccc(-c2nc(C#N)c(S(=O)(=O)n3nc(-c4ccccc4)cc3N)o2)cc1`, the growth is 63.1%.
On to `CC(=O)C1N=NCC1c1ccccc1` (stereo unspecified), for which the growth was 102%.
As for `CCN(CC)CCCNCCCNc1cc(OC)cc2cccnc12`, the growth was -10.4% (active).
The result for `COC1OCC(O)C(O)C1O` (stereo unspecified) reads 100%; that for `CCCCn1c(C)nc2cc(Nc3nc(Cl)nc4nc[nH]c34)ccc21`, 44.3%; that for `O=C(CN1CCN(c2ccc(Cl)cc2)CC1)N1CCN(c2nnc(-c3ccccc3)c(-c3ccccc3)n2)CC1`, 35.1%.
With `COc1c(B(O)O)cccc1-c1nc2ccc3[nH]ncc3c2c2c1CCC2` the figure was 60%; with `CCOc1ccc(NC(=O)c2ccccc2-c2ccccc2C(=O)O)cc1`, 101%; with `N=c1ccc2nc3ccc(N)cc3sc-2c1`, -16.2% (active).
The result for `Cc1ccc2c(c1)ncn2-c1ncnc2c1CC(C)c1ccccc1N2C` (stereo unspecified) reads 38%; that for `NC1=C(/C(N)=N/O)C(c2ccccc2)c2ccc3ccccc3c2O1` (stereo unspecified), -1.49% (active).
For the molecule `CN1C(=O)/C(=C/c2nc(-c3cccc(F)c3)n3ccccc23)c2ccccc21`, the growth was 101%.
For `Cc1c([C@H](C(Cl)Cl)[C@H](O)[C@H]2C[C@H](C)C(=O)O2)ccc2c1C(=O)[C@H]1[C@H]2C[C@@H](Br)[C@@]23O[C@@H](CO[C@H]2O)CC13C` (stereo partly specified), the growth was 17.5%.
`COc1ccc(C(=O)O)cc1.[Ag]`: the growth was 93.9%.
Take `CC1=C/C(=C(\c2cc(C)c(O)c(C(=O)O)c2)c2c(Cl)cccc2Cl)C=C(C(=O)O)C1=O`: the growth is 104%.
With `O=S(=O)(NCCCNc1nccc(-c2c(-c3cccc(F)c3)nc3sccn23)n1)c1cccc2ccccc12` the figure was 59.3%; with `CN1CCN(CCCOc2ccc3ncnc(Nc4ccc(OCc5cccc(F)c5)c(Cl)c4)c3c2)CC1`, -63.1% (active).
The result for `CS(=O)(=O)c1ccc(-c2nc3ccccc3n2CC(=O)N/N=C/c2ccccc2)cc1` reads 112%; that for `COc1cc(C2c3cc(OC(C)=O)c(OC)cc3CC3C(=O)OCC32)ccc1OC(C)=O` (stereo unspecified), 96%.
The result for `CC(C)(C)CC(C)(C)Nc1c(-c2ccncc2)nc2cnccn12` reads 87.5%; that for `CCN(CC)c1ccc(C(=N)c2ccc(N(CC)CC)cc2)cc1`, -24.8% (active).
For the molecule `O=C1c2cccc3cccc(c23)C(=O)N1CC#Cc1ccc2c3c(cccc13)C(=O)N(CCO)C2=O`, the growth was 94.2%.
With `CCN(CC)CC[n+]1cc2cc(OC)c(OC)cc2c2ccc3cc4c(cc3c21)OCO4` the figure was -27% (active); with `CCN1CCN(c2cc(C)nc(N(CCCNc3ccnc4cc(Cl)ccc34)Cc3cccs3)n2)CC1`, -26.4% (active).
